Data: PubChem BioAssay (EPA / NIEHS)
Results filed as inconclusive are left out. Calls of active or inactive are those of the source. How the source made its calls, unless noted: active means hit-call score of the fitted dose curve at least 0.9, where 1 is the maximum; inactive means score below 0.9.

Key:
[1] = molecular target: Myc proto-oncogene protein (Homo sapiens) (UniProt P01106); test: ATG_Myc_CIS: Attagene CIS-FACTORIAL HepG2 Assay for human Myelocytomatosis (Myc) Proto-Oncogene Transcription Factor (AID 2282990); settings: HepG2, Attagene cis-reporter transcription factor activity; actives raise or lower the signal
Summary of the method: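 After 24 h chemical treatment of HepG2 cells carrying multiplexed cis-regulated reporter constructs, reporter transcripts quantified by RT-PCR and capillary electrophoresis of fluorescent fragments. Gain or loss fitted against DMSO baseline.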

[2] = ATG_NF_kB_CIS: Attagene CIS-FACTORIAL HepG2 Assay for human Nuclear Factor Kappa B (NF-kB) (AID 2282991); settings: HepG2 Attagene cis-factorial NF-kB reporter mRNA; actives raise or lower the signal
Summary of the method: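 HepG2 cells transfected with cis-promoter-driven reporter units, so endogenous transcription factor activity is measured. Reporter mRNA quantified 24 h after dosing by RT-PCR and capillary electrophoresis, with bidirectional fitting against DMSO.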

[3] = ATG_NRF2_ARE_CIS: Attagene CIS-FACTORIAL HepG2 Assay for human Nuclear Factor Erythroid 2 Related Factor 2 (NFR2) response to Antioxidant Response Elements (ARE) (AID 2282992); settings: HepG2 Attagene ARE/NRF2 reporter, transcription factor activity; actives raise or lower the signal;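 on AC50: reporter mRNA level measured by RT-PCR and capillary electrophoresis fluorescence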
Summary of the method: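 HepG2 cells transiently transfected with multiplexed cis-regulated reporter transcription units measure endogenous transcription factor activity. Reporter mRNA at 24 h is quantified by RT-PCR, fluorescent labelling and capillary electrophoresis, with bidirectional fitting relative to DMSO.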

[4] = ATG_Oct_MLP_CIS: Attagene CIS-FACTORIAL HepG2 Assay for human Octamer-Binding Transcription Factor (Oct) (AID 2282993); settings: HepG2 Attagene cis-factorial Oct reporter, mRNA; actives raise or lower the signal
Summary of the method: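 HepG2 cells transiently transfected with cis-element-driven reporter transcription units (endogenous TF activity); 24 h compound exposure. Reporter mRNA quantified by RT-PCR, 6-FAM labelling, HpaI digestion and capillary electrophoresis; bidirectional fit versus DMSO baseline.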

[5] = molecular target: Cellular tumor antigen p53 (Homo sapiens) (UniProt P04637); test: ATG_p53_CIS: Attagene CIS-FACTORIAL HepG2 Assay for human p53 Transcription Factor (AID 2282994); settings: HepG2 p53 cis-element reporter, Attagene mRNA; actives raise or lower the signal
Summary of the method: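 HepG2 cells transiently transfected with multiplexed cis-regulated reporter transcription units read endogenous TF activity. After 24 h compound exposure, reporter mRNA was quantified by RT-PCR, fluorescent labelling, HpaI digestion and capillary electrophoresis; bidirectional fits versus DMSO baseline.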

[6] = molecular target: human Peroxisome Proliferator-activated Receptor alpha (PPARa), PPARA (gene 5465) (UniProt Q07869); test: ATG_PPARa_TRANS: Attagene TRANS-FACTORIAL HepG2 Assay for human Peroxisome Proliferator-activated Receptor alpha (PPARa) (AID 2283001; active means hit-call score of the fitted dose curve at least 0.9, where 1 is the maximum)
Summary of the method: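 Read-out is fluorescence of reporter cDNA fragments resolved by capillary electrophoresis after RT-PCR. Human HepG2 liver cells carried transfected PPARa-Gal4 chimera and GAL4-UAS reporter units, treated 24 h; activity scored as increase over DMSO.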

[7] = molecular target: human Peroxisome Proliferator-activated Receptor delta (PPARd), PPARD (gene 5467) (UniProt Q03181); test: ATG_PPARd_TRANS: Attagene TRANS-FACTORIAL HepG2 Assay for human Peroxisome Proliferator-activated Receptor delta (PPARd) (AID 2283002; active means hit-call score of the fitted dose curve at least 0.9, where 1 is the maximum)
Summary of the method: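 Read-out is induced reporter mRNA, quantified by RT-PCR with fluorescent labelling and capillary electrophoresis after 24 h dosing. Cells are HepG2 transiently carrying multiple GAL4-UAS reporter units driven by exogenous NR-GAL4 chimeras; DMSO serves as baseline.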

[8] = molecular target: human Retinoic Acid Receptor beta (RARb), RARB (gene 5915) (UniProt P10826); test: ATG_RARb_TRANS: Attagene TRANS-FACTORIAL HepG2 Assay for human Retinoic Acid Receptor beta (AID 2283004; active means hit-call score of the fitted dose curve at least 0.9, where 1 is the maximum)
Summary of the method: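 HepG2, transient MRTU transfection, NR–Gal4 chimera, 24 h treatment; RT-PCR plus CE fluorescence detection of reporter mRNA; gain of signal vs DMSO.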

[9] = molecular target: Peroxisome proliferator-activated receptor gamma (Homo sapiens) (UniProt P37231); test: ATG_PPARg_TRANS: Attagene TRANS-FACTORIAL HepG2 Assay for human Peroxisome Proliferator-activated Receptor-gamma (PPARg) (AID 2283007; active means hit-call score of the fitted dose curve at least 0.9, where 1 is the maximum)
Summary of the method: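 HepG2 cells are transiently transfected with GAL4-UAS reporter units driven by chimeric NR-Gal4 fusions and dosed for 24 h. Reporter mRNA is quantified by RT-PCR, 6-FAM labelling, HpaI digestion and capillary electrophoresis. Induction is scored against DMSO.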

[10] = molecular target: Nuclear receptor subfamily 1 group I member 2 (Homo sapiens) (UniProt O75469); test: ATG_PXR_TRANS: Attagene TRANS-FACTORIAL HepG2 Assay for human Pregnane X Receptor (PXR) (AID 2283008; active means hit-call score of the fitted dose curve at least 0.9, where 1 is the maximum)
Summary of the method: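 HepG2 cells transiently transfected with multiple reporter units, here a PXR-GAL4 chimera driving a GAL4-UAS reporter; 24 h compound exposure. Reporter mRNA measured by RT-PCR, FAM labelling and capillary electrophoresis; gain of signal fitted against DMSO baseline.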

[11] = molecular target: human RAR-related Orphan Receptor gamma (RORg), RORC (gene 6097) (UniProt P51449); test: ATG_RORg_TRANS: Attagene TRANS-FACTORIAL HepG2 Assay for human RAR-related Orphan Receptor gamma (RORg) (AID 2283011; active means hit-call score of the fitted dose curve at least 0.9, where 1 is the maximum)
Summary of the method: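 Activity is scored as increase in GAL4-UAS reporter mRNA over DMSO, detected by fluorescent RT-PCR and capillary electrophoresis in HepG2 cells transiently expressing a RORg-Gal4 chimera, 24 h after dosing.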

[12] = molecular target: Retinoic acid receptor alpha (Homo sapiens) (UniProt P10276); test: ATG_RARa_TRANS: Attagene TRANS-FACTORIAL HepG2 Assay for human Retinoic Acid Receptor alpha (RARa) (AID 2283005; active means hit-call score of the fitted dose curve at least 0.9, where 1 is the maximum)
Summary of the method: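 Reporter transcripts, measured by RT-PCR with fluorescent labeling and capillary electrophoresis after 24 h dosing, reflect activity of an exogenous human RARa–GAL4 fusion in transiently transfected HepG2. Fitted for increase relative to DMSO.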

[13] = molecular target: human Retinoic Acid Receptor gamma (RARg), RARG (gene 5916) (UniProt P13631); test: ATG_RARg_TRANS: Attagene TRANS-FACTORIAL HepG2 Assay for human Retinoic Acid Receptor gamma (RARg) (AID 2283009; active means hit-call score of the fitted dose curve at least 0.9, where 1 is the maximum)
Summary of the method: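 HepG2 transiently transfected with GAL4-UAS reporter units and chimeric NR-Gal4 constructs; 24 h compound exposure. Reporter mRNA quantified by RT-PCR, FAM labeling, HpaI digestion and capillary electrophoresis; gain-of-signal versus DMSO.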

[14] = BSK_3C_TissueFactor: BioMAP Diversity Plus: 3C Assay for Tissue Factor Biomarker Activity (AID 2282997); settings: BioMAP 3C HUVEC, tissue factor biomarker readout; actives raise or lower the signal
Summary of the method: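 Values derive from bidirectional curve fitting against DMSO of Tissue Factor ELISA signals, taken 24 h after dosing primary human umbilical vein endothelial cells.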

[15] = BSK_3C_uPAR: BioMAP Diversity Plus: 3C Assay for Urokinase-type plasminogen activator receptor (uPAR) Biomarker Activity (AID 2282998); settings: BioMAP 3C HUVEC, uPAR biomarker ELISA; actives raise or lower the signal
Summary of the method: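 Primary human umbilical vein endothelial cells, 3C system; surface uPAR measured by ELISA 24 h after dosing. Cytotoxicity via SRB total protein in parallel cultures; bidirectional fit against DMSO.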

[16] = BSK_4H_Eotaxin3: BioMAP Diversity Plus: 4H Assay for Eotaxin 3 Biomarker Activity (AID 2283000); settings: primary human endothelial cells (HUVEC); actives raise or lower the signal;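 on outcome: CCL26 protein level quantified by ELISA in parallel with SRB cytotoxicity check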
Summary of the method: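 Endothelial primary cells (human umbilical vein) exposed to compound for 24 h. ELISA detection of Eotaxin-3.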

[17] = read-out: Intercellular Adhesion Molecule 1 (ICAM1), ICAM1 (gene 3383); test: BSK_3C_ICAM1: BioMAP Diversity Plus: 3C Assay for Intercellular Adhesion Molecule 1 (ICAM1) Biomarker Activity (AID 2283003); settings: primary human endothelial cells (HUVEC); actives raise or lower the signal
Summary of the method: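 HUVEC primary cells stimulated under 3C conditions; ICAM1 measured by ELISA 24 h after compound dosing. Curves fitted bidirectionally against the DMSO baseline. Overt cytotoxicity checked by SRB staining of parallel cultures.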

[18] = BSK_3C_Proliferation: Cell Proliferation Assessment in the BioMAP Diversity Plus: 3C Assay (AID 2283006); settings: primary human endothelial cells (HUVEC);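 on AC50: potency may reflect either rise or fall in cell number versus DMSO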
Summary of the method: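 Subconfluent HUVEC (3C system) cultured with chemical; relative cell number read at 48 h by sulforhodamine B total-protein staining (0.1% SRB after 10% TCA fixation, 560 nm). Bidirectional fit relative to DMSO.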

[19] = molecular target: human RAR-related Orphan Receptor beta (RORb), RORB (gene 6096) (UniProt Q92753); test: ATG_RORb_TRANS: Attagene TRANS-FACTORIAL HepG2 Assay for human RAR-related Orphan Receptor beta (RORb) (AID 2283010; active means hit-call score of the fitted dose curve at least 0.9, where 1 is the maximum)
Summary of the method: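 HepG2 cells transiently transfected with GAL4-UAS reporter units expressing chimeric NR-Gal4 protein; reporter mRNA measured 24 h after dosing by RT-PCR, 6-FAM labelling and capillary electrophoresis. Gain-of-signal fitted relative to DMSO baseline.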

[20] = BSK_3C_VCAM1: BioMAP Diversity Plus: 3C Assay for Vascular cell adhesion molecule 1 (VCAM1) Biomarker Activity (AID 2282999); settings: BioMAP 3C HUVEC, VCAM1 ELISA, cytokine-stimulated; actives raise or lower the signal
Summary of the method: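 Endothelial cells from human umbilical vein are treated with test chemical. At 24 h, VCAM-1 is measured by ELISA, and responses in either direction are fitted relative to DMSO.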

Sequence of human Peroxisome Proliferator-activated Receptor delta (PPARd), PPARD (gene 5467) (Q03181 whole entry, looked up, the tested form may be a part): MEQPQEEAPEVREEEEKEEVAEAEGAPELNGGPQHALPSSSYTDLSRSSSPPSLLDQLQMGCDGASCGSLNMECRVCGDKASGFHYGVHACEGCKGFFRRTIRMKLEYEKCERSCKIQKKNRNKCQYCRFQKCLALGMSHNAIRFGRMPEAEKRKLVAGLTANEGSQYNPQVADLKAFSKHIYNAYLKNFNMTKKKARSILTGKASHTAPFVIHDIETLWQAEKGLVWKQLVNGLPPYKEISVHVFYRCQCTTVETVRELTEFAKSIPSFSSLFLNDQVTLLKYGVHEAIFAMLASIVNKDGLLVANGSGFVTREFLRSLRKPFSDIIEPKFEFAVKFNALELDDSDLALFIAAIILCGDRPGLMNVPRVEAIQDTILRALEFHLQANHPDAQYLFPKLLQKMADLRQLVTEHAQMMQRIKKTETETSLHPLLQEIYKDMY
Sequence of Nuclear receptor subfamily 1 group I member 2 (Homo sapiens) (O75469 whole entry, looked up, the tested form may be a part): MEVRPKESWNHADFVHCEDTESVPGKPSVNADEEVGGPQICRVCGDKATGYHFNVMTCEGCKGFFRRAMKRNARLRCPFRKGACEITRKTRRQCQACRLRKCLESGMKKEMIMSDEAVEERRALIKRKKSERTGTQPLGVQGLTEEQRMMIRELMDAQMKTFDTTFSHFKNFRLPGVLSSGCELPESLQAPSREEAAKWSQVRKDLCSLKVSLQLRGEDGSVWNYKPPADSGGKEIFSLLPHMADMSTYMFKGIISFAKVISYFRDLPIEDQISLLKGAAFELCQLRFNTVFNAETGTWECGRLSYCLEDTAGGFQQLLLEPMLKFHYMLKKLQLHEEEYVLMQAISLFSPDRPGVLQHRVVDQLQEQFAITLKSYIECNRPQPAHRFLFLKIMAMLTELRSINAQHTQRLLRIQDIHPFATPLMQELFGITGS
Sequence of human RAR-related Orphan Receptor gamma (RORg), RORC (gene 6097) (P51449 whole entry, looked up, the tested form may be a part): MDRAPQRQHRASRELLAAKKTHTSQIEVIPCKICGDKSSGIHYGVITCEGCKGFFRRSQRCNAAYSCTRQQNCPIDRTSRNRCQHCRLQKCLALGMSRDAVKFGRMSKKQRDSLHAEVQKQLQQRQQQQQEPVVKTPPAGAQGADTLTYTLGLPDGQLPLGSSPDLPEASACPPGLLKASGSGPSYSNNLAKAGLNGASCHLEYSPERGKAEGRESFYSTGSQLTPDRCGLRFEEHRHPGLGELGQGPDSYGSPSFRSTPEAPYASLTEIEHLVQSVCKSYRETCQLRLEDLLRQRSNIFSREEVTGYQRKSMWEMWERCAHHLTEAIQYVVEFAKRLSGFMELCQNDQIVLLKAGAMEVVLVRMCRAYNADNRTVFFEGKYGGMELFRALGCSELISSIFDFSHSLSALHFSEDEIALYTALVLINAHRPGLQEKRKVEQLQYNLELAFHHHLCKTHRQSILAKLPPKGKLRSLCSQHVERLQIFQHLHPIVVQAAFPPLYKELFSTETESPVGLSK
Sequence of human Peroxisome Proliferator-activated Receptor alpha (PPARa), PPARA (gene 5465) (Q07869 whole entry, looked up, the tested form may be a part): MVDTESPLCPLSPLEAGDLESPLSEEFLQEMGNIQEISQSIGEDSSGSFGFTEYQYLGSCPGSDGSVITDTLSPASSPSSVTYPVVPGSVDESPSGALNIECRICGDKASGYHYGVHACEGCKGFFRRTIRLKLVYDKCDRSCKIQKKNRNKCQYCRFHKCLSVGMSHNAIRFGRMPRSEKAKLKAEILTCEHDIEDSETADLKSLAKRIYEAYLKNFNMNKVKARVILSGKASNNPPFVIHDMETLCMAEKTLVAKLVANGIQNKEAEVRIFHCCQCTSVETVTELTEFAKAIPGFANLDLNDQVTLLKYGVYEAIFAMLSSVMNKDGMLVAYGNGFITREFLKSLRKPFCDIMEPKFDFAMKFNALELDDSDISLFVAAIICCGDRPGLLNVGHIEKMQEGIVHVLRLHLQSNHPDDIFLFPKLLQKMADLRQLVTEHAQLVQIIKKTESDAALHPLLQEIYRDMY
Sequence of Myc proto-oncogene protein (Homo sapiens) (P01106 whole entry, looked up, the tested form may be a part): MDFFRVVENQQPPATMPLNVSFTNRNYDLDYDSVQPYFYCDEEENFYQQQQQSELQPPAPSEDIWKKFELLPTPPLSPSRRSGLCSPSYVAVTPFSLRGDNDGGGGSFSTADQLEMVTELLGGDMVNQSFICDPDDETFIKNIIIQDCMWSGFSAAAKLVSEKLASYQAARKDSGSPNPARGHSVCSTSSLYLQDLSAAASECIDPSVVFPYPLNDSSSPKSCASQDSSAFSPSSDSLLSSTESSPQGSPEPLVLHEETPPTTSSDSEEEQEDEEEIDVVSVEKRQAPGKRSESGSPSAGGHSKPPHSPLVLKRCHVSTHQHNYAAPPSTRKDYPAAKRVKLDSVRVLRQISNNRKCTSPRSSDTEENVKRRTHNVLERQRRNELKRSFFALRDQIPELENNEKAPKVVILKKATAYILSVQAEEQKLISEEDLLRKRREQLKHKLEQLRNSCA
Sequence of human Retinoic Acid Receptor beta (RARb), RARB (gene 5915) (P10826 whole entry, looked up, the tested form may be a part): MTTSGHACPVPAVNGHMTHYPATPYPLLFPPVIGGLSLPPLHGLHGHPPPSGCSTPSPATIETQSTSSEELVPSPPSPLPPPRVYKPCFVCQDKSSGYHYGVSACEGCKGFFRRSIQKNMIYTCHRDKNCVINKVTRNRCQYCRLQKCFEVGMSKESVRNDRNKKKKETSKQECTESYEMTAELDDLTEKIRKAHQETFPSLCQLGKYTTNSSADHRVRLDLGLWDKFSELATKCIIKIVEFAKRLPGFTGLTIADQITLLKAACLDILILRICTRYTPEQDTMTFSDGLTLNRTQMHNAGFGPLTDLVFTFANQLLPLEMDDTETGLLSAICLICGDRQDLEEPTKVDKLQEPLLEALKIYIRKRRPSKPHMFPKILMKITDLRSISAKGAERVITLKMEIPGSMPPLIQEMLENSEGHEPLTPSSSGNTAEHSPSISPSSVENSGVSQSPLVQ
Sequence of Peroxisome proliferator-activated receptor gamma (Homo sapiens) (P37231 whole entry, looked up, the tested form may be a part): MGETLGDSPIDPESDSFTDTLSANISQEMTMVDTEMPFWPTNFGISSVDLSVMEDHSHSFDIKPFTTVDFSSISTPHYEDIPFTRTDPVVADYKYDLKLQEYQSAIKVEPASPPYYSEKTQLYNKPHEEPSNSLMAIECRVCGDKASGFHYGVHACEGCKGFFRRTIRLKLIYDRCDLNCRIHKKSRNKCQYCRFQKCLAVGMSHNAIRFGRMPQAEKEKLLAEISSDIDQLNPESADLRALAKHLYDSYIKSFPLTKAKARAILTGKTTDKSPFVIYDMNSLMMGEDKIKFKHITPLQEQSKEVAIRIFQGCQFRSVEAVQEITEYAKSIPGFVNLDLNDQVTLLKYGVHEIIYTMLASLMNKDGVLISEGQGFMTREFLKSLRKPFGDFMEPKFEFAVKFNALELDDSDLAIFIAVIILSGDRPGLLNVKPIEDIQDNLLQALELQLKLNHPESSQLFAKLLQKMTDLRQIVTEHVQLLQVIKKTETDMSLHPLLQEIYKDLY
Sequence of human Retinoic Acid Receptor gamma (RARg), RARG (gene 5916) (P13631 whole entry, looked up, the tested form may be a part): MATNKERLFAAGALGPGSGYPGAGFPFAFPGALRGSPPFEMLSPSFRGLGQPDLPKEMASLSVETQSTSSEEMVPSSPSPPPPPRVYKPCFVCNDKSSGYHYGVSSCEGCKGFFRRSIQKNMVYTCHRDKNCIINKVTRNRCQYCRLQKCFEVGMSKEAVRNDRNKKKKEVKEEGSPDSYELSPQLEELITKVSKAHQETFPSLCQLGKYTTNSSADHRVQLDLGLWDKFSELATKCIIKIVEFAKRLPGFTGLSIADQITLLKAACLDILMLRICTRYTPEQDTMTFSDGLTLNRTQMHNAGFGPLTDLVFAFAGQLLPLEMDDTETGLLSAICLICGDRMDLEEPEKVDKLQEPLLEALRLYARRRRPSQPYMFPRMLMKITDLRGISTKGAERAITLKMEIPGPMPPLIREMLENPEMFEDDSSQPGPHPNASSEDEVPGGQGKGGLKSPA
Sequence of Cellular tumor antigen p53 (Homo sapiens) (P04637 whole entry, looked up): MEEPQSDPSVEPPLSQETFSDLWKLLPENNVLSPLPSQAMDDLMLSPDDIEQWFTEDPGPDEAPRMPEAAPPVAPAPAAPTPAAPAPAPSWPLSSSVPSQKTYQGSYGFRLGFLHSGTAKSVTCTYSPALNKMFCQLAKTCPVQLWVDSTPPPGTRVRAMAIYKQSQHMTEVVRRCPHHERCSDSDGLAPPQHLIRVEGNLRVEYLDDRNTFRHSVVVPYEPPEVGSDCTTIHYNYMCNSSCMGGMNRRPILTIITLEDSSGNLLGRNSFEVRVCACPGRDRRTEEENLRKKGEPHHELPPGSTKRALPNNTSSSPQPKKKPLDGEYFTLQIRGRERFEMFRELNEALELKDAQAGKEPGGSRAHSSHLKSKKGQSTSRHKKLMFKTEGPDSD
Sequence of human RAR-related Orphan Receptor beta (RORb), RORB (gene 6096) (Q92753 whole entry, looked up, the tested form may be a part): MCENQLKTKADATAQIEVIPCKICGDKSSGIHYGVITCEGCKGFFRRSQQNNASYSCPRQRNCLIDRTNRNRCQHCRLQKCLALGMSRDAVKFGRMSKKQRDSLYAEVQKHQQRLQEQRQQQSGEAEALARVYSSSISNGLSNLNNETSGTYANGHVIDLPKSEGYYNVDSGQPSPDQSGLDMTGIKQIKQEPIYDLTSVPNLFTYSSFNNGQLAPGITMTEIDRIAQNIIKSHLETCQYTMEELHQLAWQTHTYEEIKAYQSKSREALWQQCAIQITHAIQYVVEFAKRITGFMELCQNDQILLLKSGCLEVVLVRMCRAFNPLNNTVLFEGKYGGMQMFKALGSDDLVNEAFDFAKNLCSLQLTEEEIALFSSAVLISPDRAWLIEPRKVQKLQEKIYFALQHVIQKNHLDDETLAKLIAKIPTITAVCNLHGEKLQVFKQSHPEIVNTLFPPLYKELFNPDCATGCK

COCCl
outcome [1]: inactive
outcome [2]: inactive
outcome [3]: inactive
outcome [4]: inactive
outcome [5]: inactive
outcome [6]: inactive
outcome [7]: inactive
outcome [8]: inactive
outcome [9]: inactive
outcome [10]: inactive
outcome [11]: inactive

C[CH2][Hg][S]c1ccccc1C(=O)O
outcome [1]: inactive
outcome [2]: inactive
AC50 [3]: 0.3 µM (active)
AC50 [4]: 2.87 µM (active)
outcome [5]: inactive
outcome [6]: inactive
outcome [7]: inactive
outcome [12]: inactive
AC50 [9]: 3.71 µM (active)
outcome [13]: inactive

CCOC(=O)C(SP(=S)(OC)OC)c1ccccc1 (stereo not drawn)
outcome [1]: inactive
outcome [2]: inactive
AC50 [3]: 32 µM (active)
outcome [4]: inactive
outcome [5]: inactive
outcome [14]: inactive
AC50 [15]: 20 µM (active)
AC50 [16]: 29.1 µM (active)
outcome [17]: inactive
AC50 [18]: 14.9 µM (active)
AC50 [9]: 70.8 µM (active)
AC50 [10]: 3.52 µM (active)
outcome [11]: inactive

CCOP(=S)(OCC)SCS(=O)(=O)C(C)(C)C
outcome [1]: inactive
outcome [2]: inactive
outcome [3]: inactive
outcome [4]: inactive
outcome [5]: inactive
outcome [14]: inactive
outcome [15]: inactive
outcome [16]: inactive
outcome [17]: inactive
outcome [8]: inactive
outcome [18]: inactive
outcome [9]: inactive
AC50 [10]: 2.41 µM (active)
outcome [11]: inactive

CC1(C)[C@H](/C=C2\CCSC2=O)[C@@H]1C(=O)OCc1coc(Cc2ccccc2)c1
outcome [1]: inactive
outcome [2]: inactive
AC50 [3]: 35.8 µM (active)
outcome [4]: inactive
outcome [5]: inactive
outcome [6]: inactive
outcome [7]: inactive
AC50 [9]: 1.05 µM (active)
AC50 [10]: 0.731 µM (active)
outcome [19]: inactive

Oc1ccc(Cc2ccc(O)cc2)cc1
outcome [1]: inactive
outcome [2]: inactive
AC50 [3]: 100 µM (active)
outcome [4]: inactive
outcome [5]: inactive
outcome [14]: inactive
outcome [15]: inactive
outcome [16]: inactive
outcome [6]: inactive
outcome [7]: inactive
outcome [17]: inactive
outcome [18]: inactive
AC50 [9]: 15.8 µM (active)
outcome [10]: inactive

ClCCCCl
outcome [1]: inactive
outcome [2]: inactive
outcome [3]: inactive
outcome [4]: inactive
outcome [5]: inactive
outcome [7]: inactive
outcome [10]: inactive

COc1nn(C(=O)NS(=O)(=O)c2ccccc2OC(F)(F)F)c(=O)n1C
outcome [1]: inactive
outcome [2]: inactive
outcome [3]: inactive
outcome [4]: inactive
outcome [7]: inactive
outcome [8]: inactive
outcome [9]: inactive
outcome [10]: inactive

Cc1cc(C)cc(C)c1
outcome [1]: inactive
outcome [2]: inactive
outcome [3]: inactive
outcome [4]: inactive
outcome [14]: inactive
outcome [15]: inactive
outcome [20]: inactive
outcome [16]: inactive
outcome [6]: inactive
outcome [17]: inactive
outcome [18]: inactive
outcome [13]: inactive
outcome [19]: inactive

O=C1C[C@@H]2OCC=C3CN4CC[C@]56c7ccccc7N1[C@H]5[C@H]2[C@H]3C[C@H]46
outcome [1]: inactive
outcome [2]: inactive
outcome [3]: inactive
outcome [4]: inactive
outcome [5]: inactive
outcome [9]: inactive
outcome [10]: inactive
outcome [13]: inactive
